Assay results from PubChem BioAssay AID1851 (National Center for Advancing Translational Sciences (NCATS), 2009).
Out of some 16,000 compounds screened, about 5,100 (32%) were called active. Roughly 25% stayed inconclusive and do not appear here. Calls follow the shape of the dose curve; as a rule, active = well fitted curve in the direction sought with a large enough effect; inconclusive = small, poorly fitted or top-dose-only effect, or effect the other way; inactive = no such curve, though single readings can be large or run the other way. The list shows a part of the results.

Biological target: Cytochrome P450 3A4 (Homo sapiens) (UniProt P08684)
Sequence (P08684 whole entry, looked up): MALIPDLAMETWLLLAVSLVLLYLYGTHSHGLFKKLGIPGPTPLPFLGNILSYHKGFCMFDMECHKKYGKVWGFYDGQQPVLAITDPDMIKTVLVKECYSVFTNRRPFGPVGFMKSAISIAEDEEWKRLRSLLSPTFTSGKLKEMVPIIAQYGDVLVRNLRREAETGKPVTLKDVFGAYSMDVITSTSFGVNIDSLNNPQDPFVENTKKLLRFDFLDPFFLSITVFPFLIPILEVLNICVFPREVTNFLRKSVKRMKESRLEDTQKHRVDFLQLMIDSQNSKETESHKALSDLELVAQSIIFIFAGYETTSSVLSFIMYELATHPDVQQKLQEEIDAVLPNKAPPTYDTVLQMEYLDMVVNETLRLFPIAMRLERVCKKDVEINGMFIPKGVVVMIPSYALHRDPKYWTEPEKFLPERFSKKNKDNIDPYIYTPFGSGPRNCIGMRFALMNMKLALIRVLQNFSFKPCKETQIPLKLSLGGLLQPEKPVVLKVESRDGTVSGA
Experiment: Cytochrome panel assay with activity outcomes
Settings: recombinant CYP, pro-luciferin dealkylation, luminescence, p450-cyp3a4; series mostly up to 57.1 µM; activity, negative = inhibition: at the top concentration
% is scaled to controls: 0 for no effect and ±100 for the full control effect.

SMILES	activity, negative = inhibition	AC50
O=c1cc(CO)oc(CN2CCCC2)c1O	-2.41% (inactive)	–
CCSc1nc2ccccc2n1C(=O)/C=C\c1ccc(OC)c(OC)c1	–	20 µM (active)
Cc1nc2cnc(Oc3cccc(Cl)c3)nc2n(CCc2ccccc2)c1=O	-22.7% (inactive)	–
O=c1oc(-c2cccs2)nc2ccc(Br)cc12	-22.2% (inactive)	–
Cc1cc(C)n(-c2nc(NC(C)(C)C)nc(NC(C)(C)C)n2)n1	-7.85% (inactive)	–
CCCCN(C)C(=O)c1coc(=O)c2ccccc12	-9.54% (inactive)	–
CC(C)(C)NC(=O)Cn1nnc(-c2ccccc2NC(=O)c2cnccn2)n1	–	3.98 µM (active)
Cc1cccc2c1OCC/C2=N\NC(=O)COc1ccccc1	–	15.8 µM (active)
COc1cccc([C@@H]2Oc3ccc(OC)cc3/C(=N/OC[C@@H](O)COCc3ccco3)[C@@H]2O)c1	–	3.16 µM (active)
Cc1cccc(-c2nnc(SCc3ccccc3)o2)c1	-29.6% (inactive)	–
C#CCSc1n[nH]c(-c2ccco2)n1	-10.2% [at 11.4 µM] (inactive)	–
CC(C)(C)C(=O)OCc1cn(-c2ccc(Cl)cc2)nn1	-21.3% (inactive)	–
Clc1ccc(-c2csc(N3CCC(c4ccccc4)C3)n2)cc1 (stereo not drawn)	8.35% (inactive)	–
N/N=C1/CC(=O)NC(=O)N1	-21.1% [at 11.4 µM] (inactive)	–
CC[C@H]1C2=C3C(CC[C@H]4C(OCc5ccc(F)cc5C(F)(F)F)OC[C@](C)([C@@H]34)N(C(=O)OC(C)(C)C)C2)C2COC(=O)OCC21 (stereo partly drawn)	–	20 µM (active)
CN(C)c1ccc(-c2cc(-n3ccnc3)ncn2)cc1	–	0.0631 µM (active)
CS(=O)(=O)Nc1cccc(-c2ccc3ncnc(NC4CCNCC4)c3c2)c1	-27.5% (inactive)	–
CCOC(=O)c1cc2c(=O)n3ccccc3nc2n(CCCOC)c1=NC(=O)C(C)(C)C	–	15.8 µM (active)
Clc1ccc(Cn2c(-c3cccnc3Cl)nc3ccccc32)c(Cl)c1	-20.9% [at 2.29 µM] (inactive)	–
COCCNc1nc(-c2ccc(N(C)C)cc2)nc2ccccc12	–	12.6 µM (active)
Cc1cc(C(=O)OCC(=O)NCCCN2CCCC2=O)c2ccccc2n1	-5.65% [at 2.29 µM] (inactive)	–

SMILES	activity, negative = inhibition	AC50
Cc1cccc(NC(=S)N(CCc2nc3cc(C)c(C)cc3[nH]2)Cc2cccnc2)c1	–	2.24 µM (active)
COc1cc(C(=O)NC(=S)Nc2ccc(Cl)c(C(=O)O)c2)cc(OC)c1OC	-9.66% [at 11.4 µM] (inactive)	–
CC(CC(=O)O)(CC(=O)O)C(=O)O	-8.15% [at 11.4 µM] (inactive)	–
O=c1[nH]c2ccccc2c2ccccc12	-20.3% (inactive)	–
O=c1nc2ccccc2c2n1C[C@H](CN1CCN(c3ccccc3)CC1)N2	-8.5% (inactive)	–
O=C(Nc1ccccc1N1CCN(C(=O)c2ccc(Cl)cc2)CC1)c1cc(Br)ccc1Cl	–	3.98 µM (active)
O=C1c2ccccc2N[C@H](c2cc(Cl)cc(Cl)c2O)N1CCc1ccccn1	–	0.794 µM (active)
O=c1c2c(nc3c(-c4ccccc4)c[nH]n13)CCC2	-13.1% (inactive)	–
CCOC(=O)C1=C(CSc2nc(-c3ccccc3)ccc2C#N)OC(N)=C(C#N)C1c1ccc(OC)cc1 (stereo not drawn)	-22.9% [at 2.29 µM] (inactive)	–
Cc1cccc(CNc2nc(-c3cccnc3)nc3ccccc23)c1	–	1 µM (active)
COc1ccccc1NC(=O)CN1CCN(CC(=O)Nc2ccc(OCc3ccccc3)cc2)CC1	-17.7% (inactive)	–
CCn1c(SCc2ccc(C)cc2)nnc1-c1nn(-c2ccccc2)ccc1=O	–	8.91 µM (active)
C=CCn1c(Cc2ccc(OC)cc2)nnc1SCC(=O)c1cccc([N+](=O)[O-])c1	–	1.41 µM (active)
Cc1noc(NS(=O)(=O)c2ccc(N/C=C\C(=O)c3ccc4c(c3)OCO4)cc2)c1C	–	14.1 µM (active)
Cc1cccc(CNc2nc(-c3ccoc3)nc3ccccc23)c1	–	6.31 µM (active)
CN1CCN(c2nc3cc(C(F)(F)F)ccc3n3cccc23)CC1	-28% (inactive)	–
COc1ccc2c(c1)CCC1[C@@H]2CCC2(C)[C@@H](NCCCCCCN3C(=O)C=CC3=O)CC[C@@H]12 (stereo partly drawn)	3.28% (inactive)	–
CC(=O)Nc1cccc(N2C(=O)CCC2=O)c1	-4.58% (inactive)	–
O=C(N/C(=C/c1ccco1)C(=O)N1CCCCCC1)c1cccs1	–	14.1 µM (active)
O=S(Cc1ccc(Br)cc1)Cc1nnc(SCc2ccc(Cl)cc2)n1-c1ccccc1 (stereo not drawn)	–	7.08 µM (active)
COC(=O)C1CC1C(NC(=O)[C@@H]1CCCN1)c1ccccc1 (stereo partly drawn)	–	12.6 µM (active)

SMILES	activity, negative = inhibition	AC50
COc1ccc(Cc2ccccc2C(=O)O)c2ccccc12	-12.8% [at 11.4 µM] (inactive)	–
N#Cc1ccc(-c2ccccc2)nc1SCC(=O)c1cccc(Cl)c1	21.1% (inactive)	–
COc1ccc(NC(=O)CC2C(=O)N(c3cccc(OC)c3)C(=O)N2C2CCCCC2)cc1 (stereo not drawn)	–	8.91 µM (active)
C=CCn1c(SCC)nc2sc3c(c2c1=O)CCc1ccccc1-3	-8.25% [at 2.29 µM] (inactive)	–
CCCn1c(/C=C/c2ccccc2)nc2ccccc21	–	17.8 µM (active)
O=C(c1ccncc1)N1CCC2(CCCN(Cc3ccccc3)C2)CC1	–	10 µM (active)
COc1ccc(O[C@H]2C=C[C@@H](c3ccccc3)O[C@H]2COC(=O)CC/C(C)=N\O[C@@H](C)c2cn([C@H]3COC[C@H]3O)nn2)cc1	–	3.98 µM (active)
COc1cccc(C(=O)n2c(SC)nc3cc4c(cc32)OCCO4)c1	-13.8% (inactive)	–
C[C@@H](C(=O)NCc1ccccn1)[C@H]1C[C@]1(C)[C@H](NC(=O)OCc1ccccc1)c1ccccc1	–	5.01 µM (active)
Cn1cc(-c2nc3cncnc3n(-c3ccccc3)c2=O)c2ccccc21	–	10 µM (active)
CCCCOc1ccc(-c2nnn(CC(=O)c3c[nH]c4ccccc34)n2)cc1	-0.767% (inactive)	–
COc1ccccc1-c1nnc(NC(C)=O)s1	-18.1% (inactive)	–
CCOCCn1c(CN(Cc2ccccc2)Cc2ccccc2)nc2c1c(=O)[nH]c(=O)n2C	–	15.8 µM (active)
COCC(=O)N1CCC2(CCCN(C(=O)Nc3ccccc3)C2)CC1	–	inactive
COc1ccc(NC(=O)c2ccc(-n3cccn3)nc2)c(OC)c1	-25.9% (inactive)	–
COCC(=O)N1CCC2(CC1)CCN(c1ncccn1)CC2	-11.9% (inactive)	–
Cc1cc(C)c2c(=O)[nH]c(SCC(=O)N(C)C)nc2n1	-16.7% (inactive)	–
Cc1cc2nc([C@H](C)C(=O)c3ccc(Cl)cc3)c(=O)[nH]c2cc1C	-25.9% [at 11.4 µM] (inactive)	–
CC(=O)c1ccc(-n2c(CCC(=O)O)ccc2-c2cccs2)cc1	-24.9% (inactive)	–
CC[C@@H](Nc1ncnc2nc[nH]c12)C(=O)O	-5.2% [at 11.4 µM] (inactive)	–
CSc1nc(C)c2c(n1)N(c1ccc(C(F)(F)F)cc1)CC2	–	inactive
